PubChem BioAssay (NCATS)
Records with an inconclusive call do not appear. A call without a number means that no potency is given here. A number with no mark means an inactive call. Calls of active or inactive are those of the source. Calls follow the shape of the dose curve; as a rule, active = well fitted cell-killing curve with a large enough effect; inconclusive = small, poorly fitted or top-dose-only effect, or effect the other way; inactive = no such curve, though single readings can be large or run the other way.

Legend:
[1] = Viability qHTS for spleen associated tyrosine kinase inhibitor (SYKi) naive MV4-11 cells (AID 1963823); also: nearly all actives have a fitted effect of over 40% in size
Outline: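 Viability of MV4-11 AML cells lacking prior SYK inhibitor exposure is scored by CellTiter-Glo luminescence following 72 hr compound incubation at 37 C, 5% CO2, seeded at 500 cells per well.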

[2] = Viability qHTS for spleen associated tyrosine kinase inhibitor (SYKi) drug resistant MV4-11 cells (AID 1963824); also: nearly all actives have a fitted effect of over 35% in size
Outline: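 CellTiter-Glo luminescence, read 10 min after reagent addition, reports viability after a 72 hr compound exposure. Cells are an MV4-11 line made resistant to SYK inhibition, seeded at 500 per well onto compound-containing plates.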
Potency is read from the fitted curve at half-maximal effect.

Compound | viability (% of control) [1] | viability, % of control [2] | Potency [1] | Potency [2]
CC1(C)CC[C@]2(C(=O)O[C@@H]3O[C@H](CO)[C@@H](O)[C@H](O)[C@H]3O)CC[C@]3(C)C(=CCC4[C@@]5(C)C[C@H](O)[C@H](O[C@@H]6OC[C@@H](O)[C@H](O)[C@H]6O)[C@@](C)(CO)C5CC[C@]43C)C2C1 (some centres undefined) | 96.5% [at 9.25 µM] | 109% [at 9.25 µM] | – | –
C=C1CC[C@@H]2[C@](C)(CO)[C@H](O)CC[C@@]2(C)[C@@H]1/C=C/C1=CCOC1=O | – | – | inactive | inactive
Cc1ccc(C(=O)/C=C/c2ccccc2)s1 | – | – | 8.2 µM (active) | 7.31 µM (active)
O=C(c1ccc(-c2ccc(Cl)cc2)o1)N(Cc1ccccn1)c1ccc(N2CCNCC2)cc1 | – | – | 13 µM (active) | 9.2 µM (active)
C=C1C[C@@]23CC[C@@H]4[C@](C)(C(=O)O)CCC[C@@]4(C)C2=CC[C@H]1C3 | – | – | inactive | inactive
O=C(O)Cc1cn([C@@H]2O[C@H](CO)[C@@H](O)[C@H](O)[C@H]2O[C@@H]2O[C@H](CO)[C@@H](O)[C@H](O)[C@H]2O)c2ccccc12 | – | – | inactive | inactive
COc1cc(O)c2c(c1Cl)CC(C)OC2=O (centres undefined) | – | – | inactive | inactive
CC(CCC1(O)OC2CC3C4CCC5CC(O[C@@H]6O[C@H](CO)[C@@H](O)[C@H](O)[C@H]6O[C@@H]6OC[C@@H](O)[C@H](O)[C@H]6O)C(O)CC5(C)C4CCC3(C)C2C1C)CO[C@@H]1O[C@H](CO)[C@@H](O)[C@H](O)[C@H]1O (some centres undefined) | 83.1% [at 9.25 µM] | 86.8% [at 9.25 µM] | – | –
C[C@]1(CO)CCC[C@]2(C)C3=C(CCC12)COC3 (some centres undefined) | – | – | inactive | inactive
C[C@H]1/C=C/C=C/C=C/C=C/C=C/[C@@H](O)[C@H](C(=O)O)[C@H](O)C[C@H](O)CCC[C@H](O)C[C@H](O)C[C@H](O)[C@@H](C)C(=O)O[C@@H]1C | – | – | inactive | inactive
N#C/C(=C1\Nc2ccccc2S1)c1ccnc(NCCc2cccnc2)n1 | – | – | 2.31 µM (active) | 2.31 µM (active)
C/C(=C/CO)CC[C@H]1[C@]2(C)C[C@H](O)CC(C)(C)[C@H]2CC[C@]1(C)O | – | – | inactive | inactive
CC(=O)c1c(O)cc2cccc3c2c1CC(C)(O)O3 (centres undefined) | – | – | inactive | inactive
CC1=CCC2C(C)(CO)CCCC2(CO)C1CO (centres undefined) | – | – | inactive | 16.4 µM (active)
C/C=C/[C@@H]1C=C[C@@H]2C[C@H](C)CC[C@H]2[C@]1(C)/C(O)=C1/C(=O)[C@@H](CO)N(C)C1=O | – | – | 14.3 µM (active) | 16.1 µM (active)
CC(C)[C@@H](c1ccc(C(F)(F)F)cc1CN(Cc1cc(C(F)(F)F)cc(C(F)(F)F)c1)c1nnn(C)n1)N1CCC(C(=O)O)CC1 | – | – | 16.4 µM (active) | 20.6 µM (active)
CC(CCc1ccc(O)cc1)O[C@@H]1O[C@H](CO[C@@H]2OC(CO)[C@H](O)[C@H]2O)[C@@H](O)[C@H](O)[C@H]1O (some centres undefined) | – | – | inactive | inactive
CC1(C)CC2C(C1)C(C)(O)C13CC1(COC3=O)C2O (centres undefined) | – | – | inactive | inactive
CCc1c(CC(N)=O)c2cc(OCCCP(=O)(O)O)ccc2n1Cc1ccccc1 | – | – | inactive | inactive
COC(=O)c1ccccc1O[C@@H]1O[C@H](CO[C@@H]2OC[C@@H](O)[C@H](O)[C@H]2O)[C@@H](O)[C@H](O)[C@H]1O | – | – | inactive | inactive
CCCCC[C@H](O)C=C[C@H]1[C@H](O)CC(=O)[C@H]1CC=CCCCC(=O)O | – | – | 0.119 µM (active) | 0.0186 µM (active)
C=C1CCC2(C(=O)OC3OC(CO)C(O)C(O)C3O)CCC3(C)C(=CCC4C5(C)CCC(OC6OC(CO)C(OC7OC(C)C(O)C(O)C7O)C(OC7OCC(O)C(O)C7O)C6O)C(C)(C)C5CCC43C)C2C1 (centres undefined) | 89.9% [at 9.25 µM] | 105% [at 9.25 µM] | – | –
CC1=C2CC(=O)C(C)CC/C=C(\C)CC2(O)OC1=O (centres undefined) | – | – | inactive | inactive
N=C(N)c1ccc2nc(-c3cc(CC(=O)NC(CC(=O)O)C(=O)O)cc(-c4cc(S(N)(=O)=O)ccc4O)c3O)[nH]c2c1 (centres undefined) | – | – | inactive | inactive

Compound | viability (% of control) [1] | viability, % of control [2] | Potency [1] | Potency [2]
Cc1cccc(N(C)C(=S)Oc2ccc3c(c2)C2CCC3C2)c1 (centres undefined) | – | – | inactive | inactive
C[C@@H]1O[C@@H](O[C@@H]2[C@@H](O)[C@@H](O[C@]3(CO)O[C@H](CO)[C@@H](O)[C@@H]3OC(=O)/C=C/c3ccc(O)cc3)O[C@H](CO)[C@H]2OC(=O)/C=C/c2ccc(O)cc2)[C@H](O)[C@H](O)[C@H]1O[C@@H]1O[C@@H](C)[C@H](O[C@@H]2OC[C@](O)(CO)[C@H]2O)[C@@H](O)[C@H]1O | 90% [at 9.25 µM] | 102% [at 9.25 µM] | – | –
COc1c/c(=C2\C=c3ccccc3=N2)[nH]/c1=C\c1[nH]c(C)cc1C | – | – | 5.17 µM (active) | 5.8 µM (active)
O=C(C[C@@H]1C(C(=O)O)=CO[C@@H](O[C@@H]2O[C@H](CO)[C@@H](O)[C@H](O)[C@H]2O)/C1=C\CO)OCCc1ccc(O)cc1 | – | – | inactive | inactive
CC(C)CC(=O)O[C@@H]1OC=C(CO[C@@H]2O[C@H](CO[C@@H]3O[C@H](CO)[C@@H](O)[C@H](O)[C@H]3O)[C@@H](O)[C@H](O)[C@H]2O)[C@H]2C[C@H](O)[C@@H](CO)[C@@H]12 | – | – | inactive | inactive
C[C@]12C[C@@H](O)[C@@H]3C[C@@]1(O[C@@H]1O[C@H](CO)[C@@H](O)[C@H](O)[C@H]1O)[C@]3(COC(=O)c1ccccc1)C(=O)O2 | – | – | inactive | inactive
Nc1nc2c(nc(Br)n2[C@@H]2O[C@@H]3COP(=O)(O)O[C@H]3[C@H]2O)c(=O)[nH]1 | – | – | inactive | inactive
COc1cc(/C=C/C(=O)N2CCN(CC(=O)N3CCCC3)CC2)cc(OC)c1OC | – | – | inactive | inactive
CCOc1nc2c(N)ncnc2n1CC | – | – | inactive | inactive
C=C1CC[C@@H](O)[C@]2(C)CC[C@H]3C(=C)C(=O)O[C@@H]3[C@@H]12 | – | – | 18.4 µM (active) | 11.6 µM (active)
CC(C)=CCC/C(C)=C/CC/C(C)=C/COC1OC(COC2OCC(OC3OCC(O)C(O)C3O)C(O)C2O)C(O)C(OC2OC(C)C(OC3OC(C)C(OC4OCC(OC5OC(C)C(O)C(O)C5O)C(O)C4O)C(O)C3O)C(O)C2O)C1O (centres undefined) | 70.7% [at 9.25 µM] | 96.7% [at 9.25 µM] | – | –
COc1cc(C(C)=O)ccc1O[C@@H]1O[C@H](CO)[C@@H](O)[C@H](O)[C@H]1O | – | – | inactive | inactive
Cc1cc(C(=O)N2Cc3cnn(C)c3Nc3ccccc32)ccc1CNC(=O)N1CCN(Cc2cc(O)cc(O)c2)CC1 | – | – | inactive | inactive
CC1CCC2(C(=O)OC3OC(CO)C(O)C(O)C3O)CCC3(C)C(=CCC4C5(C)CC(O)C(O)C(C)(C(=O)O)C5CCC43C)C2C1(C)O (centres undefined) | – | – | inactive | inactive
COc1cc(CCCO)ccc1O[C@@H]1O[C@H](CO)[C@@H](O)[C@H](O)[C@H]1O | – | – | inactive | inactive
O=C(CC1CC(c2ccc(F)cc2F)=NO1)N1CCOCC1 (centres undefined) | – | – | inactive | inactive
CC1(C)S[C@@H]2[C@H](NC(=O)[C@H](NC(=O)N3CCN(S(C)(=O)=O)C3=O)c3ccccc3)C(=O)N2[C@H]1C(=O)O | – | – | inactive | inactive
O=C(OC[C@@]1(O)CO[C@@H](O[C@H]2[C@H](Oc3ccc(O)cc3)O[C@H](CO)[C@@H](O)[C@@H]2O)[C@@H]1O)c1ccc(O)cc1 | – | – | inactive | inactive
O=C(OCC1=CC(O)C2C=CO[C@@H](O[C@@H]3O[C@H](CO)[C@@H](O)[C@H](O)[C@H]3O)C12)c1ccccc1 (some centres undefined) | – | – | inactive | inactive
CN(C)CC1CCn2c(c(C3=C(c4cn(C)c5ccccc45)C(=O)NC3=O)c3ccccc32)C1 (centres undefined) | – | – | 1.46 µM (active) | 2.91 µM (active)
C[C@@H]1O[C@@H](OC[C@H]2O[C@@H](Oc3cc(O)cc4c3C(=O)C(O)(Cc3ccc(O)cc3)O4)[C@H](O)[C@@H](O)[C@@H]2O)[C@H](O)[C@H](O)[C@H]1O (some centres undefined) | – | – | inactive | inactive
CC(C)CC1NC(=O)C(C(C)c2ccccc2)NC(=O)C(C(C)C)NC(=O)C(C)NC(=O)CCCNC(=O)C(Cc2c[nH]c3ccccc23)NC(=O)C(C)NC1=O (centres undefined) | – | – | inactive | inactive
CCN(CC)CCCS(=O)(=O)N[C@H](CCc1ccccc1)c1nc(Cc2ccc(Br)cc2)no1 | – | – | 20.6 µM (active) | 20.6 µM (active)
